Results as given in PubChem BioAssay (NCATS).
Inconclusive results are not listed. A call without a number means that no potency is given here. Calls of active or inactive are those of the source. Calls come from the whole dose curve; as a rule, active = well fitted curve in the direction sought with a large enough effect; inconclusive = small, poorly fitted or top-dose-only effect, or another doubt; inactive = no such curve, though single readings can be large; an effect the other way counts as inactive or inconclusive. Where a SMILES comes first, the peptide text is derived from it. The star is where a group is joined. βNA = c1ccc2cc(N*)ccc2c1; Cbz = O=C(OCc1ccccc1)*

What was measured:
[1] = P-glycoprotein substrates identified in KB-3-1 adenocarcinoma cell line, qHTS therapeutic library screen (AID 1346986); note: nearly all actives have a fitted effect of over 60% in size
Procedure, shortened: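 Cells seeded 500/well in DMEM/10% FCS; compounds pinned in dose-response; 72 h incubation; CellTiter-Glo added, 5 min, luminescence. KB-8-5-11 run ±tariquidar to test reversal of P-gp resistance.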

[2] = P-glycoprotein substrates identified in KB-8-5-11 adenocarcinoma cell line, qHTS therapeutic library screen (AID 1346987); note: nearly all actives have a fitted effect of over 65% in size
Procedure, shortened: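 KB-8-5-11, a colchicine-selected P-gp-overexpressing KB-3-1 subline, was grown without colchicine for the assay. Cells were seeded at 500 cells/well, dosed in concentration-response and incubated 72 h at 37 degree C, 5% CO2. Viability was read by CellTiter-Glo luminescence.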

Compound	Potency [1]	Potency [2]
C=C1CCc2occ(C)c2[C@H]2[C@H]1[C@@]13O[C@@]1(C[C@@H](C)[C@H]3OC(C)=O)[C@H]1O[C@@]21C	inactive	inactive
C/C=C(\C)C(=O)OCC1OC(OCC2OC(OC3(CO)OC(CO)C(O)C3O)C(O)C(O)C2O)C(O)C(O)C1O (configuration not stated)	inactive	inactive
Cc1oc(S(=O)(=O)N2CCCCC2)cc1NC(=O)Nc1ccccc1	inactive	inactive
C[C@@H]1CC2OC(=O)C3=C2C(CCC3O)[C@@]12C[C@@H](c1ccoc1)OC2=O (some centres not stated)	inactive	inactive
C=C1C(OC(C)=O)CCC2(C)CC3(O)OC(=O)C(C)=C3CC12 (configuration not stated)	inactive	inactive
CC[C@@H](Nc1c(Nc2cccc(C(=O)N(C)C)c2O)c(=O)c1=O)c1ccc(C)o1	inactive	inactive
COc1cccc(OC)c1-c1ccc(C[C@H](NC(=O)c2c(Cl)cccc2Cl)C(=O)O)cc1	inactive	inactive
COC(=O)C1=CO[C@@H](O[C@@H]2O[C@H](CO[C@@H]3O[C@H](CO)[C@@H](O)[C@H](O)[C@H]3O)[C@@H](O)[C@H](O)[C@H]2O)[C@@H]2C(CO)=CC[C@H]12	inactive	inactive
COc1ccccc1Oc1c(NS(=O)(=O)c2ccc(C)cn2)nc(-c2ccncc2)nc1OC	inactive	inactive
Cc1onc(-c2c(Cl)cccc2Cl)c1CC(=O)NCc1ccc(OCC(F)(F)F)nc1	inactive	inactive
CC(C)CC(NC(=O)OCc1ccccc1)C(=O)NC(CC(C)C)C(=O)NC(CCC(=O)O)C(=O)Nc1ccc2ccccc2c1 (stereo not drawn) (Cbz-Leu-Leu-Glu-βNA; configuration not given here)	inactive	inactive
